SMILES strings stand for the structures. “And” between values parts separate entries of the source, which are not always exact repeats. Equal entries are not always repeated. The panel holds about 83,000 compounds, 20% with a hit somewhere; the sample as a whole holds those more often.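 Compound tested at a single concentration for 48 hours in 96-well plates; a percent growth value below 10 was scored as active.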 The source made the active and inactive calls.

The subject of this assay is PC-3 prostate. As to the kind of experiment: NCI-60 one-dose screen, 48 h (100 = growth as untreated, 0 = no growth, -100 = all killed). The settings on record: 10 µM unless noted.
As for `O=C(O)C1(C(=O)O)CCC1.[NH2-].[NH2-].[Pt+2]`, the growth was 93.6% (inactive) and 78.5% (inactive).

For the compound `CC1(C)[C@@H](OC(=O)CCC(=O)O)CC[C@]2(C)[C@H]3C(=O)C=C4[C@@H]5C[C@@](C)(C(=O)O)CC[C@]5(C)CC[C@@]4(C)[C@]3(C)CC[C@@H]12`, the growth is 103% (inactive) and -28.4% (active). As for `CCNC(=O)Nc1ccc(-c2nc3c(c(N4CCOC[C@@H]4C)n2)CCN(C2COC2)C3)cc1`, the figure is 26.6% (inactive) and 12.6% (inactive). In the case of `O=C1C2=C(C(=O)c3ccccc31)C(O)(S(=O)(=O)O)C(O)(S(=O)(=O)O)C1N=CC=CC21` (centres undefined), the growth is 31.8% (inactive) and 30.2% (inactive).

Turning to `COc1ccc2c(=O)cc(-c3ccccc3)[nH]c2c1`, the growth is 18.5% (inactive) and 19.4% (inactive). Then `COc1cc(Nc2nc3ccccc3nc2NS(=O)(=O)c2ccc(NC(=O)c3ccc(C)c(OC)c3)cc2)cc(OC)c1`, with 21.5% (inactive) and 11.1% (inactive); and `COc1cc(-c2nccc3cc4c(cc23)OCO4)cc(OC)c1OC`, with 29.5% (inactive).

For the compound `CCN(CC)CCC(CNc1ccnc2cc(Cl)ccc12)c1ccc(OC)cc1` (centres undefined), the growth is 66.5% (inactive) and 62.2% (inactive). As for `CC(=O)Nc1ccc(O)cc1`, the figure is 90.4% (inactive) and 136% (inactive) and 97.6% (inactive). As for `c1ccc2c(CC3=NCCN3)cccc2c1`, the figure is 103% (inactive) and 96.2% (inactive). For `Cc1nn(-c2ccc(Cl)cc2)c2ncnc(N/N=C/c3ccccc3O)c12`, the growth is 41.6% (inactive) and 28.1% (inactive). As for `CCN(CC)C(=S)SSC(=S)N(CC)CC`, the figure is 68.5% (inactive) and 108% (inactive).

For the compound `Nc1nc(SC/C=C/CCl)c2[nH]cnc2n1`, the growth was 99.6% (inactive) and 93.6% (inactive).

Regarding `CC1CCCC(=O)O1` (centres undefined), the growth is 96.2% (inactive) and 95.1% (inactive). Turning to `c1ccc(NCc2ccc3c(c2)OCO3)cc1`, the growth was 96.1% (inactive) and 93.6% (inactive). As for `CN(Cc1ccccc1)Cc1ccccc1`, the figure is 103% (inactive).

Regarding `O=[N+]([O-])c1ccc(N/N=C\c2cc(Br)ccc2O)nc1`, the growth is 25.8% (inactive).

As to `O=C(Nc1ccc(Br)cc1)c1cc(Br)ccc1O`, the growth is 5.68% (active) and 3.31% (active). Then `CN(C)c1ccc(C(=C2C=CC(=[N+](C)C)C=C2)c2ccccc2Cl)cc1`, with -19.5% (active); and `O=C(Cc1cccc2ccccc12)N/N=C/c1ccc2c(c1)CCC2`, with 74.2% (inactive); and `O=C(O)C1C2C=CC(C2)C1C(=O)O` (centres undefined), with 93.6% (inactive) and 17.4% (inactive) and 98.1% (inactive). As for `COc1cc(C(=O)c2ccc3c(c2)OCO3)cc(OC)c1OC`, the growth is 29.3% (inactive). For the compound `O=C(CCc1ccc(O)cc1)N/N=C/c1cc(Br)ccc1O`, the growth was 38.8% (inactive). Then `CC(=O)Oc1cc(C(=O)O)cc(OC(C)=O)c1OC(C)=O`, with 93.4% (inactive) and 95.5% (inactive); and `Cn1c(=O)c2[nH]c(CCCCCCCCc3nc4ccccc4[nH]3)nc2n(C)c1=O`, with 48.3% (inactive) and 87.3% (inactive). Then `O=C1c2ccccc2C(=O)N1/N=C/c1ccc2c(c1)OCO2`, with 74.1% (inactive).

In the case of `S=C1SCN(Cc2ccccc2)CN1Cc1ccccc1`, the growth is 46.6% (inactive). As for `Cc1ccc(-c2noc(CC(=O)c3ccc([N+](=O)[O-])cc3)n2)cc1`, the growth was 98.6% (inactive). With `Oc1ccc(/C=C/c2ccccc2)cc1`, the growth is 70% (inactive) and 43.8% (inactive). For the compound `CC(=O)C(/C=N/C(N)=O)=C(/C)O`, the growth is 100% (inactive). For the compound `COC(=O)c1nc(N)nc(C(=O)OC)c1C(=O)c1ccc(OC)cc1`, the growth is 99% (inactive) and 46% (inactive). Then `Cc1cc(O)c2c(c1)C(=O)c1cc(O)cc(O)c1C2=O`, with 67% (inactive) and 77.9% (inactive); and `C#CCN(C)Cc1ccccc1`, with 100% (inactive) and 105% (inactive); and `CCN(CC)CCCC(C)Nc1ccnc2cc(Oc3ccccc3)ccc12` (centres undefined), with 61.9% (inactive) and 67.7% (inactive).

Take `COc1ccccc1NC(=O)OCC#CCOC(=O)Nc1ccccc1OC`: the growth was 102% (inactive) and 89.3% (inactive). For the compound `Cc1cc(O)c(C(C)C)cc1S(=O)(=O)O` (tested in a mixture with another compound), the growth was 96.1% (inactive) and 19.8% (inactive) and 81.7% (inactive). As for `Oc1c(CN2CCCCC2)ccc2cccnc12`, the figure is 52.1% (inactive) and 39% (inactive). As for `NS(=O)(=O)c1cc2c(cc1Cl)NC(C(Cl)Cl)NS2(=O)=O` (centres undefined), the growth is 99% (inactive) and 99.8% (inactive). Then `COc1cc2nc(N3CCN(C(=O)C4COc5ccccc5O4)CC3)nc(N)c2cc1OC` (centres undefined), with 91.7% (inactive) and 93.1% (inactive) and 110% (inactive).

(Values after PubChem BioAssay (NCI).)
